The panel holds about 83,000 compounds, 20% with a hit somewhere; the sample as a whole holds those more often.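 Treatment: one concentration, 48 hours, 96-well format. Scoring: percent growth, with anything below 10 considered active.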 The source made the active and inactive calls.
Key:
Test in all cases: NCI-60 one-dose screen, 48 h (100 = growth as untreated, 0 = no growth, -100 = all killed)
Details in all cases: 10 µM unless noted
[1] = tested on: SR leukemia
[2] = tested on: RPMI-8226 leukemia
[3] = tested on: OVCAR-8 ovarian
[4] = tested on: OVCAR-5 ovarian
[5] = tested on: OVCAR-4 ovarian
[6] = tested on: SK-OV-3 ovarian
[7] = tested on: IGROV1 ovarian
[8] = tested on: OVCAR-3 ovarian
[9] = tested on: HS 578T breast
[10] = tested on: NCI/ADR-RES ovarian
[11] = tested on: T-47D breast
[12] = tested on: BT-549 breast
[13] = tested on: MDA-MB-435 melanoma
[14] = tested on: SW-620 colon
[15] = tested on: MCF7 breast
[16] = tested on: HCT-116 colon
[17] = tested on: KM12 colon
[18] = tested on: HCC-2998 colon

Measured: growth

O=[N+]([O-])c1ccc(Oc2cccc3c(Oc4ccc([N+](=O)[O-])cc4[N+](=O)[O-])cccc23)c([N+](=O)[O-])c1
inactive: [1] 77.5% | [2] 95.6% | [3] 77.7% | [4] 109% | [5] 87.8% | [6] 83.1% | [7] 79.6% | [8] 95.2% | [9] 88.1% | [10] 79.9% | [11] 81.7% | [12] 82.4% | [13] 106% | [14] 87.8% | [15] 76.6% | [16] 83.1% | [17] 86.7%

COc1ccc(CNc2c3ccccc3nc3ccccc23)cc1OC
active: [1] 8.57% | [2] 0.62% | [15] 0.674%
inactive: [3] 23.9% | [4] 27.5% | [5] 21.4% | [6] 41.2% | [7] 10.9% | [8] 43.7% | [9] 37.2% | [10] 19.3% | [11] 25.8% | [12] 42.1% | [14] 16% | [16] 12.2% | [17] 31.6%

COC(=O)[C@@H](Cc1c[nH]c2ccccc12)NC(=O)[C@H](Cc1ccccc1)NCc1ccncc1
inactive: [1] 99.2% | [2] 84.6% | [3] 89.1% | [4] 101% | [5] 98.7% | [6] 94% | [7] 101% | [8] 101% | [9] 99.3% | [10] 99.9% | [11] 93.2% | [12] 96.5% | [14] 104% | [15] 110% | [16] 87.4% | [18] 112% | [17] 96.5%

CCCCN(CCC#N)C(N)=O
inactive: [1] 130% | [2] 113% | [3] 107% | [4] 106% | [5] 122% | [6] 109% | [7] 100% | [8] 89.7% | [9] 105% | [10] 109% | [11] 100% | [12] 109% | [14] 99.2% | [15] 105% | [16] 106% | [18] 103% | [17] 105%

c1ccc2[nH]c(-c3ccc(-c4nccc5c4[nH]c4ccccc45)cc3)nc2c1
active: [1] -4.29% | [8] -24.2%
inactive: [2] 61.1% | [3] 16.5% | [4] 129% | [5] 23% | [6] 104% | [7] 94.5% | [9] 73.7% | [10] 62.6% | [11] 34.4% | [12] 73.7% | [14] 68.5% | [15] 30.4% | [16] 16.3% | [18] 74% | [17] 76.6%

COc1ccc(S(=O)(=O)Oc2ccc(-c3sc4cc(OS(=O)(=O)c5ccc(OC)cc5)ccc4c3C(=O)c3ccc(OCCN4CCCCC4)cc3)cc2)cc1
inactive: [1] 102% | [2] 109% | [3] 108% | [4] 95.7% | [5] 97.7% | [6] 95.9% | [7] 99.3% | [8] 100% | [9] 107% | [10] 110% | [11] 94.2% | [12] 94.1% | [14] 108% | [15] 91.3% | [16] 98.8% | [18] 105% | [17] 99.1%

CCOC(=O)C1=C(c2ccccc2)N=C2N(c3ccccc3)N=C(C(C)=O)N2C1c1ccc(Br)cc1 (stereo not given)
inactive: [1] 81.8% | [2] 77.8% | [3] 93.9% | [4] 104% | [5] 104% | [6] 112% | [7] 88% | [8] 102% | [9] 83.2% | [10] 103% | [11] 79.8% | [12] 98.3% | [13] 101% | [14] 97% | [15] 89.2% | [16] 84.7% | [17] 94.9%

O=C1C2C(c3cccs3)C=C(c3ccc(Cl)cc3)N2C(=S)N1c1ccccc1 (stereo not given)
inactive: [1] 97.6% | [2] 99.3% | [3] 97.8% | [4] 96.5% | [5] 98.1% | [6] 109% | [7] 93.2% | [8] 104% | [9] 92.2% | [10] 103% | [11] 100% | [12] 92.4% | [14] 102% | [15] 90.9% | [16] 101% | [18] 111% | [17] 104%

— PubChem BioAssay (NCI)
